Data reported in PubChem BioAssay (EPA / NIEHS).
Inconclusive results are not listed. Active and inactive are the calls of the source. The calls were made as follows, unless noted: active = hit-call score of the fitted dose curve at least 0.9, where 1 is the maximum; inconclusive = response in the unintended direction; inactive = score below 0.9.

Legend:
[1] = molecular target: Cellular tumor antigen p53 (Homo sapiens) (UniProt P04637); assay: TOX21_p53_BLA_p2_ratio: Tox21 HCT-116 p53 Agonism Beta-lactamase Assay, Ratio, Phase 2 (AID 2283592)
Sequence of Cellular tumor antigen p53 (Homo sapiens) (P04637 whole entry, looked up): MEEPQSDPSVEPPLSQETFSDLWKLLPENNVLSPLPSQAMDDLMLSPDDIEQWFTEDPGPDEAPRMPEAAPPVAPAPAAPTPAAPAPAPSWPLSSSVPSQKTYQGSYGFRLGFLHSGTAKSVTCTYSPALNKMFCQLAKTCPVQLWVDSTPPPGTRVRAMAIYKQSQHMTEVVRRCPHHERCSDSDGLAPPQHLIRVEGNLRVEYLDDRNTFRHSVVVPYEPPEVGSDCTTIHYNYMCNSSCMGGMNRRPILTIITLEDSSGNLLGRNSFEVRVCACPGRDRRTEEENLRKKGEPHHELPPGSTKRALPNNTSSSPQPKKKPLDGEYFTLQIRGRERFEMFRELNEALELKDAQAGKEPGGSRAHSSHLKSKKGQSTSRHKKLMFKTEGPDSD
Method in brief: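 Human colon HCT116 cells with an inducible p53 beta-lactamase reporter are exposed to test chemicals for 16 h at 37C. Reporter induction is read as the 460/530 nm emission ratio after CCF4-AM loading, normalized to DMSO.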

[2] = TOX21_p53_BLA_p3_viability: Viability Assessment in the Tox21 HCT-116 p53 Agonism Beta-lactamase Assay, Phase 3 (AID 2283593);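 also: cells exposed to compound for 16 h before reading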
Method in brief: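 HCT116 cells, 4000/well, dosed 5 h after plating by pin transfer (217-fold dilution from DMSO stock) and incubated 16 h at 37C, 5% CO2. Viability read as ATP luminescence with CellTiter-Glo after 30 min at room temperature.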

[3] = molecular target: Cellular tumor antigen p53 (Homo sapiens) (UniProt P04637); assay: TOX21_p53_BLA_p3_ratio: Tox21 HCT-116 p53 Agonism Beta-lactamase Assay, Ratio, Phase 3 (AID 2283596)
Method in brief: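 HCT116 p53-bla cells (4000/well) given compound in DMSO (217-fold dilution) after 5 h, incubated 16 h at 37C. CCF4-AM substrate 2 h at room temperature; 460/530 nm emission ratio, gain fitted against DMSO.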

[4] = molecular target: Cellular tumor antigen p53 (Homo sapiens) (UniProt P04637); assay: TOX21_p53_BLA_p5_ratio: Tox21 HCT-116 p53 Agonism Beta-lactamase Assay, Ratio, Phase 5 (AID 2283599)
Method in brief: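 HCT-116 p53-bla cells (4000/well) plated 5 h, dosed with compound (217-fold DMSO dilution) for 16 h at 37 C; CCF4-AM substrate 2 h at room temperature. Activity is the 460/530 nm emission ratio (405 nm excitation), fitted in gain-of-signal direction versus DMSO.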

[5] = TOX21_p53_BLA_p5_viability: Viability Assessment in the Tox21 HCT-116 p53 Agonism Beta-lactamase Assay, Phase 5 (AID 2283600)
Method in brief: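 Seeded cells (4000/well) settle 5 h before compound addition. Plates then incubate 16 h at 37C, receive FRET substrate for 2 h, and finally CellTiter-Glo, with luminescence measured after a 30 min room-temperature incubation.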

[6] = molecular target: Cellular tumor antigen p53 (Homo sapiens) (UniProt P04637); assay: TOX21_p53_BLA_p4_ratio: Tox21 HCT-116 p53 Agonism Beta-lactamase Assay, Ratio, Phase 4 (AID 2283601)
Method in brief: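 HCT-116 p53 beta-lactamase reporter cells (4000/well) preincubated 5 h, then compound (217-fold dilution of DMSO stock) for 16 h at 37C. CCF4-AM substrate added 2 h at room temperature; 460/530 nm emission ratio fitted upward versus DMSO.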

[7] = molecular target: Thyroid hormone receptor alpha (Rattus norvegicus) + Thyroid hormone receptor beta (Rattus norvegicus) (UniProt P18113+P63059); assay: TOX21_TR_LUC_GH3_Agonist_Followup: Tox21 GH3 Thyroid Hormone Receptor Agonism Luciferase Follow-Up Assay (AID 2283939)
Sequence of Thyroid hormone receptor alpha (Rattus norvegicus) + Thyroid hormone receptor beta (Rattus norvegicus) (P63059 whole entry, looked up): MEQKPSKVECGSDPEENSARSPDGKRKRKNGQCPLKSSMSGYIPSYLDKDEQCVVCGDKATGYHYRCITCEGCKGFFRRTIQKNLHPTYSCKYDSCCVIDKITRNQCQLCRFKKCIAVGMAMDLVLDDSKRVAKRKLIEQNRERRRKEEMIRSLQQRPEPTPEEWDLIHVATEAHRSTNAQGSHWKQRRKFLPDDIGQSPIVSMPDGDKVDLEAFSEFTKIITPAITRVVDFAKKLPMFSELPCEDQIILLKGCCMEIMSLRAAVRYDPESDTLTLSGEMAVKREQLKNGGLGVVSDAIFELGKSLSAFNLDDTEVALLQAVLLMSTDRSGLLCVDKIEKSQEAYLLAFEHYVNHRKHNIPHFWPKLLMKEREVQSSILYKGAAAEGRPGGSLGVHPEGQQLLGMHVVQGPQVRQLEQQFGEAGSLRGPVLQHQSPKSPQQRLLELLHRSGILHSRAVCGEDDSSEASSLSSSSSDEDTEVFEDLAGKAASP
Sequence of Thyroid hormone receptor alpha (Rattus norvegicus) + Thyroid hormone receptor beta (Rattus norvegicus) (P18113 whole entry, looked up): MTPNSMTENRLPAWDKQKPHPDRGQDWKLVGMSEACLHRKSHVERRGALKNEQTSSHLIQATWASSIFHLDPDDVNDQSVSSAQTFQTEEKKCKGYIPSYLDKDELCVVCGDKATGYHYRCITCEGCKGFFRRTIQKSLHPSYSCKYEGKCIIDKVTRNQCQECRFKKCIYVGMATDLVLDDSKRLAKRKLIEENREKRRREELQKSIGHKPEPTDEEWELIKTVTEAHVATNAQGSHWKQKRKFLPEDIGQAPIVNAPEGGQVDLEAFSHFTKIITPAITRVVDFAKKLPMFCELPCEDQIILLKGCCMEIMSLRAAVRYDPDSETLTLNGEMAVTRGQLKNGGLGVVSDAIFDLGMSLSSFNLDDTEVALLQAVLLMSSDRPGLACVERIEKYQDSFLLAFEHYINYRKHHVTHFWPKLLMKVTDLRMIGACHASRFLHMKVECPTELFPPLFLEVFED
Method in brief: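 Rat GH3 cells (1,500/well) in serum-free assay medium, treated with 15-point series, 92 uM to 5 nM final, for 24 h at 37C. Luciferase via ONE-Glo luminescence; gain of signal fitted against DMSO, T3 positive control.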

THRA (gene 7067) = THRA (gene 7067) (UniProt P10827); assay: TOX21_TRA_COA_Agonist_Followup_ratio: Tox21 Thyroid Hormone Receptor alpha Agonism through Coactivator Recruitment Follow-Up Assay, Ratio (AID 2283948; active = hit-call score of the fitted dose curve at least 0.9, where 1 is the maximum; inactive = score below 0.9)
Sequence of THRA (gene 7067) (P10827 whole entry, looked up, the tested form may be a part): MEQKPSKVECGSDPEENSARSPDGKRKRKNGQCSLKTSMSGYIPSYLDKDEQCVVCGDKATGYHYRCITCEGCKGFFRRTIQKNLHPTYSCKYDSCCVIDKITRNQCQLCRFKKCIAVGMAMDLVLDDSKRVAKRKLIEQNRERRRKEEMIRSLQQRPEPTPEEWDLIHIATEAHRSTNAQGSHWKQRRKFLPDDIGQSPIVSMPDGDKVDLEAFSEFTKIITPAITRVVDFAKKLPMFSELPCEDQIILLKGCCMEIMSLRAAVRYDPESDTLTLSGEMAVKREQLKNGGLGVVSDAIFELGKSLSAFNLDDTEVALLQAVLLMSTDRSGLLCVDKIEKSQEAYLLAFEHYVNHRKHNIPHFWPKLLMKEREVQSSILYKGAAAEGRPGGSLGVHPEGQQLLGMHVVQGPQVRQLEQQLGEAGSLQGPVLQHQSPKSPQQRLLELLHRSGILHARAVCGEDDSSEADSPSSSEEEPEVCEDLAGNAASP
Method in brief: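 Agonist-mode biochemical TR-FRET with TRα LBD and SRC-2 coactivator peptide; activity expressed as percent of T3 response over DMSO baseline.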

THRB (gene 7068) [8] = molecular target: THRB (gene 7068) (UniProt P10828); assay: TOX21_TRB_BLA_Agonist_Followup_ratio: Tox21 Thyroid Hormone Receptor beta Agonism Beta-lactamase (BLA) Follow-Up Assay, Ratio (AID 2283954)
Sequence of THRB (gene 7068) (P10828 whole entry, looked up, the tested form may be a part): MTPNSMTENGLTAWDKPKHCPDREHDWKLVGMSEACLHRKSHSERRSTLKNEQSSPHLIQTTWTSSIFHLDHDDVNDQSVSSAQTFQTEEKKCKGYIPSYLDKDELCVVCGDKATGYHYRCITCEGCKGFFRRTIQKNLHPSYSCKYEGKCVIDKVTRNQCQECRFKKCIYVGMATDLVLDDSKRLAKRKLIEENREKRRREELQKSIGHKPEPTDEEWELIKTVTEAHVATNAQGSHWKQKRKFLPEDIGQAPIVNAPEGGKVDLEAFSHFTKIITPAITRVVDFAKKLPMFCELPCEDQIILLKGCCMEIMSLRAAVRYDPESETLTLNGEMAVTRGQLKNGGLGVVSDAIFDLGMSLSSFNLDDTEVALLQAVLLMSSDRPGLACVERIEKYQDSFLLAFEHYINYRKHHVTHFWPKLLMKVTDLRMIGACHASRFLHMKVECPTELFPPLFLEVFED
Method in brief: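 Human TRβ LBD–GAL4 DBD fusion in GeneBLAzer UAS-bla HEK293T cells; 11 concentrations in triplicate, 18 h at 37°C/5% CO2, T3 as agonist control. CCF4-AM substrate 2 h at room temperature; 460:530 nm ratio fitted for gain of signal versus DMSO.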

THRB (gene 7068) [9] = molecular target: THRB (gene 7068) (UniProt P10828); assay: TOX21_TRB_COA_Agonist_Followup_ratio: Tox21 Thyroid Hormone Receptor beta Agonism through Coactivator Recruitment Follow-Up Assay, Ratio (AID 2283963; active = hit-call score of the fitted dose curve at least 0.9, where 1 is the maximum; inactive = score below 0.9)
Method in brief: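 Signal is the 520/495 nm emission ratio (excitation 340 nm), scaled between DMSO-only wells as 0% and T3 wells as 100%. It reflects fluorescein-labeled SRC-2 peptide recruitment to GST-TRβ ligand-binding domain detected via terbium anti-GST antibody.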

[10] = molecular target: Retinoic acid receptor RXR-alpha (Homo sapiens) (UniProt P19793); assay: TOX21_TR_RXR_BLA_Agonist_Followup_ratio: Tox21 Thyroid Hormone Receptor beta Retinoid X Receptor alpha (RXRa) Agonism Beta-lactamase (BLA) Follow-Up Assay, Ratio (AID 2283968)
Sequence of Retinoic acid receptor RXR-alpha (Homo sapiens) (P19793 whole entry, looked up, the tested form may be a part): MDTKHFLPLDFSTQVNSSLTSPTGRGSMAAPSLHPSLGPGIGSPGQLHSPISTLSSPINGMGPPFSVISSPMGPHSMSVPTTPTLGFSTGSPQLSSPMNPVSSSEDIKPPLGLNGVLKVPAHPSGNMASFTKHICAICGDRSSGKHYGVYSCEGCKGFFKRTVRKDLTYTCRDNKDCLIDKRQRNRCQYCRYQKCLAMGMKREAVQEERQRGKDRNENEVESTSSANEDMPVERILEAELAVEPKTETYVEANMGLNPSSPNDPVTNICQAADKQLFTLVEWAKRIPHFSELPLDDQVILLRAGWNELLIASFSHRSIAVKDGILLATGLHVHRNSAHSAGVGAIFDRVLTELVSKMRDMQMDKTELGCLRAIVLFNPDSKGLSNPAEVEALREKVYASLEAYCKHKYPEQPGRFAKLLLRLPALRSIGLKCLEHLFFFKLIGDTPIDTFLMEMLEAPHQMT
Method in brief: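 RXRa-UAS-bla HEK293T cells (GAL4 beta-lactamase reporter) were treated with compounds at 11 concentrations in triplicate for 16 h at 37C/5% CO2, then loaded with CCF4-AM substrate for 2 h at room temperature; activity is the 460:530 nm ratio versus DMSO baseline.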

Measured: AC50

CC(C)CC(C)(N)C#N (stereo not given)
inactive: [1] | [2] | [3] | [4] | [5] | [6]

C=CC1CO1 (stereo not given)
inactive: [1] | [2] | [3] | [4] | [5] | [6]

Cc1cc(O)c2c(c1)C(=O)c1cccc(O)c1C2=O
inactive: [1] | [2] | [3] | [4] | [5] | [6]

C[C@]12CCC(=O)C=C1CC[C@@H]1[C@@H]2[C@@H](O)C[C@@]2(C)[C@H]1CC[C@]2(O)C(=O)COP(=O)(O)O
inactive: [1] | [2] | [3] | [4] | [5] | [6]

C/C=C(\C)C=O
inactive: [1] | [2] | [3] | [4] | [5] | [6]

c1ccc2sc(SSc3nc4ccccc4s3)nc2c1
inactive: [1] | [2] | [3] | [4] | [5] | [6]

CCc1cc(S(=O)(=O)O)c2cc(C(C)C)cccc1-2
inactive: [1] | [2] | [3] | [4] | [5] | [6]

O=C(O)Cc1nn(Cc2ccc(Br)cc2F)c(=O)c2ccccc12
inactive: [1] | [2] | [3] | [4] | [5] | [6]

N[C@H](CO)C(=O)O
inactive: [1] | [2] | [3] | [4] | [5] | [6]

Oc1cn2c(n1)Nc1ccc(Cl)c(Cl)c1C2
inactive: [1] | [2] | [3] | [4] | [5] | [6]

CCN(CC)CCNC(=O)c1ccc(NC(C)=O)cc1
inactive: [1] | [2] | [3] | [4] | [5] | [6]

CCCCCCCCOCCC#N
inactive: [1] | [2] | [3] | [4] | [5] | [6]

CCCCNc1ccc(C(=O)OCCN(C)C)cc1
inactive: [1] | [2] | [3] | [4] | [5] | [6]

CCn1nc(C(=O)O)c(=O)c2cc3c(cc21)OCO3
inactive: [1] | [2] | [3] | [4] | [5] | [6]

c1ccc(CSCc2ccccc2)cc1
inactive: [1] | [2] | [3] | [4] | [5] | [6]

N#Cc1c(F)cccc1F
inactive: [1] | [2] | [3] | [4] | [5] | [6]

O=C(Oc1ccccc1)Oc1ccccc1
inactive: [1] | [2] | [3] | [4] | [5] | [6]

CC[N+](CC)(CC)CCOc1ccc(/C=C/c2ccccc2)cc1
inactive: [1] | [2] | [3] | [4] | [5] | [6]

O=C(O)/C=C/c1ccc(Cn2ccnc2)cc1
inactive: [1] | [2] | [3] | [4] | [5] | [6]

Nc1ncnc2c1ncn2[C@@H]1O[C@H](CO)[C@@H](O)[C@H]1O
inactive: [1] | [2] | [3] | [4] | [5] | [6]

O=C(Nc1ccc(/C=C/c2ccc(NC(=O)c3cc(S(=O)(=O)O)c4cccnc4c3O)cc2S(=O)(=O)O)c(S(=O)(=O)O)c1)c1cc(S(=O)(=O)O)c2cccnc2c1O
inactive: [1] | [2] | [3] | [4] | [5] | [6]

CC(S)C(C)S (stereo not given)
inactive: [1] | [2] | [3] | [4] | [5] | [6]

CC(C(=O)O)c1cccc(Oc2ccccc2)c1 (stereo not given)
inactive: [1] | [2] | [3] | [4] | [5] | [6]

NCC(=O)CCC(=O)O
inactive: [1] | [2] | [3] | [4] | [5] | [6] | THRA (gene 7067) | THRB (gene 7068) [8] | THRB (gene 7068) [9] | [10]
active: [7] 13.1 µM

COc1cc2c3cc1Oc1cc(ccc1O)C[C@@H]1c4c(cc(OC)c(O)c4Oc4ccc(cc4)C[C@@H]3N(C)CC2)CC[N+]1(C)C
inactive: [1] | [2] | [3] | [4] | [5] | [6]
